Pol kappa inh – qHTS for Inhibitors of Polymerase Kappa | purified Pol kappa, fluorescent DNA synthesis assay, 10 min | DNA polymerase kappa (Homo sapiens), Q9UBT6 | Potency, µM (top dose mostly 107 µM), inactives show at the top dose activity, negative = inhibition, actives largely listed as inhibitors | 0.53% of 400,000 active; also: potency is read from the fitted curve at half-maximal effect; % is scaled to controls: 0 for no effect and ±100 for the full control effect
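Enzyme at 10 nM met test compounds for 15 min at room temperature. Substrate addition (50 nM final) began the reaction, which was monitored by fluorescence at 0 and 10 min.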
Pol iota inh – qHTS for Inhibitors of Polymerase Iota; DNA polymerase iota (Homo sapiens), Q9UNA4; Pol iota fluorescent replication assay, 10 min; Potency, µM (titrated, usually from 115 µM), for inactives: at the top dose activity, negative = inhibition, usual class: inhibitors; 1% of 390,000 active; AID 588590, 2011; also: potency is read from the fitted curve at half-maximal effect
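Pol iota at 10 nM preincubated 15 min with compounds at room temperature; reaction started with fluorescent substrate, 50 nM final. Fluorescence read kinetically at 0 and 10 min; buffer-only wells as negative control.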
Pol beta inh-1 – qHTS Assay for Inhibitors of DNA Polymerase Beta. Pol beta primer extension/strand displacement, fluorescence kinetic. Potency, µM (doses to about 114 µM), for the others: at the highest dose activity change, negative = inhibition, usual class: inhibitors. 1.3% of 340,000 active. AID 485314, 2010; also: potency is read from the fitted curve at half-maximal effect; % is scaled to controls: 0 for no effect and ±100 for the full control effect
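Curves were derived by four-parameter Hill fits of normalized qHTS data. The kinetic fluorescent primer-extension read was taken at 0 and 10 min after 50 nM substrate, following a 15 min room-temperature preincubation of 10 nM enzyme with compounds.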
Pol eta inh-1 – qHTS for Inhibitors of Polymerase Eta; DNA polymerase eta (Homo sapiens), Q9Y253; recombinant Pol eta, fluorescent DNA replication assay; Potency, µM (titrated, usually from 114 µM), for inactives: at the highest dose activity change, negative = inhibition, most hits filed as inhibitors; 1.2% of 390,000 active; AID 588591, 2011; also: potency is read from the fitted curve at half-maximal effect; % is scaled to controls: 0 for no effect and ±100 for the full control effect
Target sequence (Q9Y253 whole entry, looked up): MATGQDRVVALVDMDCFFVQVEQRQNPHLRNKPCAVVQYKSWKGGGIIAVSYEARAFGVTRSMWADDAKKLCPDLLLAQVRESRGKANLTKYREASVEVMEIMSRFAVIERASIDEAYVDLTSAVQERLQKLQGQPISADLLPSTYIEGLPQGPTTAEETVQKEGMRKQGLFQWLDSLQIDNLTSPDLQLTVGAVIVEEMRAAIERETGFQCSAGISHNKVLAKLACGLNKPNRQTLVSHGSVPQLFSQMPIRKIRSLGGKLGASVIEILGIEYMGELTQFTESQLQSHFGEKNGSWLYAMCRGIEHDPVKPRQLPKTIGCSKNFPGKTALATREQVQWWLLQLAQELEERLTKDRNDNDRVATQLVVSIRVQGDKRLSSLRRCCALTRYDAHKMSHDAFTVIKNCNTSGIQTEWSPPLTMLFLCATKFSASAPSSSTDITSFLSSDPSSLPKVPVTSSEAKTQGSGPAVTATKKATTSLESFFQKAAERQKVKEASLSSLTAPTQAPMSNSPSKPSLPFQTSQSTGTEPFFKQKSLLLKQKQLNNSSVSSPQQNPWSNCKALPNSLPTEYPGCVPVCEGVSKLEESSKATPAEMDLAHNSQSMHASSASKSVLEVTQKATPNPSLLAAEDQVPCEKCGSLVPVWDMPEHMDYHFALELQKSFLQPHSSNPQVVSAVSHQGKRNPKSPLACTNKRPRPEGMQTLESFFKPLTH
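Pol eta at 10 nM preincubated with compounds 15 min at room temperature; reaction started with fluorescent substrate (50 nM final) and read kinetically at 0 and 10 min.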
FEN1 inh-1 – qHTS Assay for the Inhibitors of Human Flap endonuclease 1 (FEN1); P39748; Recombinant FEN1 flap cleavage, fluorescence, 15 min; Potency, µM (titrated, usually from 114 µM), inactives show at the top dose activity change, negative = inhibition, actives largely listed as inhibitors; 0.35% of 390,000 active; AID 588795, 2011; also: potency is read from the fitted curve at half-maximal effect; % is scaled to controls: 0 for no effect and ±100 for the full control effect; nearly all actives have a fitted effect of over 65% in size
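Enzyme 10 nM, 15 min RT preincubation with compound; start with substrate 50 nM final; reads at 0 and 15 min; qHTS titration, four-parameter Hill fit.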
WRN helicase inh-1 – qHTS for Inhibitors of WRN Helicase; WRN helicase unwinding, fluorescent forked duplex, kinetic; Potency, µM (titrated, usually from 114 µM), without a hit: at the top dose activity change, negative = inhibition, most hits filed as inhibitors; 0.46% of 360,000 active; also: potency is read from the fitted curve at half-maximal effect; % is scaled to controls: 0 for no effect and ±100 for the full control effect; nearly all actives have a fitted effect of over 55% in size
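Kinetic fluorescence helicase assay: unwinding of a quenched forked DNA duplex (100 nM final) with 2 mM ATP final raises red fluorescence (525/598 nm). Compounds sat 15 min at room temperature with 20 nM WRN beforehand.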
Pol beta inh-2 – Inhibitors of DNA Polymerase Beta: Hit validation; shares compounds with Pol beta inh-1; Potency, µM, most hits filed as inhibitors; Pol beta primer extension/strand displacement, fluorescence kinetic; AID 540280, 2011; 87% of 250 active; calls by dose curve; also: potency is read from the fitted curve at half-maximal effect
Klenow inh – Inhibitors of DNA Polymerase Beta: Hit Validation in Klenow Fragment Assay. shares compounds with Pol beta inh-1. Klenow exo- polymerase counter-screen, fluorescent DNA substrate. activity change, negative = inhibition, % at 57.1 µM. 250 tested, under 10 active
HIV RT counter – Inhibitors of DNA Polymerase Beta: Hit Validation in HIV-RT Assay; shares compounds with Pol beta inh-1; HIV-1 RT polymerase activity, counter-screen; activity % (negative = inhibition, positive = activation), % at 57.1 µM; 250 tested, under 10 active; AID 540301, 2011
POLB valid – Inhibitors of DNA Polymerase Beta: Hit Validation in Radiolabeled Extension Assay | shares compounds with Pol beta inh-1 | radiolabeled primer extension gel assay, phosphorimager | inhibition, % at 10 µM | 91% of 110 active | AID 540325, 2011;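 active = inhibition at 10 µM of 30% or more; inconclusive = no clear call, values can overlap the other calls; inactive = inhibition at 10 µM under 30%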
PGK validate – qHTS for inhibitors of Phosphogylcerate Kinase: Hit Validation Screen. shares compounds with Pol kappa inh. Potency, µM (highest dose often 57.5 µM), for the others: at the top dose activity change, negative = inhibition, hits mostly inhibitors. 79% of 500 active. AID 686980, 2013. TbPGK coupled GAPDH assay, Kinase-Glo luminescence; also: potency is read from the fitted curve at half-maximal effect; % is scaled to controls: 0 for no effect and ±100 for the full control effect; nearly all actives have a fitted effect of over 65% in size
Pol iota confirm – qHTS for Inhibitors of Polymerase Iota: Confirmatory Assay for Cherry-picked Compounds. Pol iota primer extension, TAMRA/BHQ fluorescence. AID 720496, 2013. shares compounds with Pol kappa inh. Potency, µM, hits mostly inhibitors. 77% of 1,500 active; also: potency is read from the fitted curve at half-maximal effect
Pol eta inh-2 – qHTS for Inhibitors of Polymerase Eta: Confirmatory Assay for Cherry-picked Compounds. 64% of 2,600 active. shares compounds with Pol eta inh-1. Potency, µM, usual class: inhibitors. Pol eta primer extension, TAMRA/BHQ fluorescence, 10 min; also: potency is read from the fitted curve at half-maximal effect
FEN1 inh-2 – qHTS Assay for the Inhibitors of FEN1: Confirmatory Assay for Cherry-picked Compounds; shares compounds with FEN1 inh-1; FEN1 flap cleavage, TAMRA/BHQ2 fluorogenic DNA substrate; Potency, µM, usual class: inhibitors; 79% of 880 active; AID 720498, 2013; also: potency is read from the fitted curve at half-maximal effect; nearly all actives have a fitted effect of over 60% in size
WRN helicase inh-2 – qHTS for Inhibitors of WRN Helicase: Confirmatory Assay for Cherry-picked Compounds; shares compounds with WRN helicase inh-1; WRN helicase DNA unwinding, fluorescence kinetic; Potency, µM (doses to about 57.1 µM), for the others: at the top dose activity, negative = inhibition, hits mostly inhibitors; 63% of 610 active; AID 720497, 2013; also: potency is read from the fitted curve at half-maximal effect; nearly all actives have a fitted effect of over 65% in size
TO DNA binding – qHTS for Inhibitors of WRN Helicase: Thiazole Orange DNA Binding Counterscreen; Potency, µM (titrated, usually from 57.1 µM), without a hit: top-dose activity change, negative = inhibition, actives largely listed as inhibitors; thiazole orange DNA binding displacement, fluorescence; shares compounds with WRN helicase inh-1; 10% of 610 active; AID 720499, 2013;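 also: drop in dye fluorescence marks compound binding to DNA; potency is read from the fitted curve at half-maximal effect; % is scaled to controls: 0 for no effect and ±100 for the full control effect; nearly all actives have a fitted effect of over 60% in size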
BLM helicase inh – qHTS for Inhibitors of WRN Helicase: BLM Helicase Counterscreen for WRN Inhibitors; shares compounds with WRN helicase inh-1; Recombinant BLM helicase DNA unwinding, red fluorescence; Potency, µM (doses to about 57.1 µM), without a hit: at the highest dose activity change, negative = inhibition, hits mostly inhibitors; 60% of 610 active; AID 720503, 2013; also: potency is read from the fitted curve at half-maximal effect; nearly all actives have a fitted effect of over 60% in size
The depositor's hits bear a star; ? = inconclusive; . = not tested or not shown; [ ] = another dose, or the depositor's remark. The list is not random: actives were taken first. Their share in the collection is about 2.4%. Unless noted, calls follow the shape of the dose curve; as a rule, active = well fitted curve in the direction sought with a large enough effect; inconclusive = small, poorly fitted or top-dose-only effect, or another doubt; inactive = no such curve, though single readings can be large; an effect the other way counts as inactive or inconclusive.

SMILES	Pol kappa inh	Pol iota inh	Pol beta inh-1	Pol eta inh-1	FEN1 inh-1	WRN helicase inh-1	PGK validate	others
Cc1cc(Cn2cnc3c(cnn3C(C)(C)C)c2=O)ccc1F	1%	-5%	.	.	-12%	.	.
CCS(=O)(=O)N1CC(=O)N(c2cccc(Cl)c2)C(C)(C(=O)NC2CCCCCC2)C1 (stereo unspecified)	1%[60.1 µM]	-20%	-12%	7%	-2%	.	.
O=C(/C=C/Nc1ccccc1Br)c1ccccn1	-5%	2%	5%	-15%	-1%	-4%	?
CCOc1ccc(Br)cc1/C=N/O	-13%	-2%	26%	2%	-11%	-15%	.
COc1ccc(-c2nn(-c3ccccc3)cc2/C=C2/SC(=S)N(CCC(=O)O)C2=O)c(C)c1	?	?	32µM*	32µM*	?	-21%	.	Pol iota confirm=75*;Pol eta inh-2=?;FEN1 inh-2=67*
CNC(=O)COC(=O)c1cc(-c2ccco2)nc2ccccc12	25µM*	?	3.5µM*	11µM*	50µM*	79µM*	.	Pol beta inh-2=28*;Klenow inh=-38;HIV RT counter=?;POLB valid=100*;Pol iota confirm=21*;Pol eta inh-2=19*;FEN1 inh-2=?;WRN helicase inh-2=15µM*;TO DNA binding=-29%;BLM helicase inh=4.8µM*
CC(=O)OC/C=C(C)/C=C/C=C(C)/C=C/C1=C(C)CCCC1(C)C	-7%[60.1 µM]	.	.	.	.	.	.
O=C(N/N=C/c1cn(Cc2cccc(F)c2)c2ccccc12)c1cc(O)cc(O)c1	7.1µM*	?	1.4µM*	1.6µM*	22µM*	20µM*	2.1µM*	Pol iota confirm=8.4*;Pol eta inh-2=8.5*;FEN1 inh-2=60*;WRN helicase inh-2=5.4µM*;TO DNA binding=24µM*;BLM helicase inh=2.2µM*
CC(OC(=O)/C(C#N)=C/c1ccc(N(C)C)cc1)C(=O)N(C)Cc1ccccc1 (stereo unspecified)	?	89µM*	1%	50µM*	?	45µM*	.	Pol iota confirm=27*;Pol eta inh-2=24*;FEN1 inh-2=76*;WRN helicase inh-2=24µM*;TO DNA binding=74%;BLM helicase inh=22µM*
O=[N+]([O-])c1ccc(C(c2sc3nc(-c4ccco4)nn3c2O)N2CCC3(CC2)OCCO3)cc1 (stereo unspecified)	-5%[60.1 µM]	22%	6%	-9%	1%	.	.
Cc1c(Cc2ccccc2)c(=O)oc2c(O)c(O)ccc12	?	8.9µM*	13µM*	?	?	28µM*	.	Pol beta inh-2=5*;Klenow inh=-27;HIV RT counter=40;WRN helicase inh-2=6.8µM*;TO DNA binding=-17%;BLM helicase inh=6.8µM*
COc1cc(/C=C2\CC/C(=C\c3cc(OC)c(O)c(OC)c3)C2=O)cc(OC)c1O	10µM*	2.8µM*	4.5µM*	1.8µM*	6.3µM*	11µM*	.	Pol iota confirm=27*;Pol eta inh-2=9.5*;FEN1 inh-2=8.5*;WRN helicase inh-2=3.4µM*;TO DNA binding=6.1µM*;BLM helicase inh=5.4µM*
CCN(c1ccc(NC(=O)COC(=O)/C=C/c2ccco2)cc1)C(C)C	-5%	3%	.	-23%	2%	3%	.
O=C(COc1ccccc1F)Nc1ccc2nc(SCC(=O)N3CCCC3)sc2c1	6%	41%	-11%	-10%	-2%	.	.
CCCCCCCCCCCCC/C=C/[C@@H](O)[C@H](CO)NC(=O)CCCCCCCCCCCCCCC	-6%[19.4 µM]	.	.	.	.	.	.
COc1cc(NS(=O)(=O)c2ccc(NC(=S)NC(=O)/C=C/c3ccco3)cc2)ncn1	7.1µM*	?	18µM*	2.2µM*	13µM*	14µM*	4.6µM*	Pol iota confirm=17*;Pol eta inh-2=4.3*;FEN1 inh-2=60*;WRN helicase inh-2=15µM*;TO DNA binding=-22%;BLM helicase inh=15µM*
CCOC(=O)c1cc(-c2ccc(OC)cc2)n(CCC(=O)NC2CCC(C)CC2)c1C (stereo unspecified)	-10%[60.1 µM]	29%	25%	-3%	-19%	.	.
O=C1C(Cl)=C(NC(=O)c2ccccc2)C(=O)C(Cl)=C1NC(=O)c1ccccc1	-12%	1.6µM*	-12%	-10%	79µM*	20µM*	.	Pol iota confirm=24*;Pol eta inh-2=85*;WRN helicase inh-2=-19%;TO DNA binding=22µM*;BLM helicase inh=-26%
O=C(N/N=C/c1ccc([N+](=O)[O-])o1)c1cc2c(ccc3ccccc32)o1	-25%	?	3.2µM*	32µM*	?	-23%[11.6 µM]	.	Pol iota confirm=27*;Pol eta inh-2=19*
Cc1cn2c(=O)cc(COC(=O)COc3ccccc3C)nc2s1	-16%	-4%	?	-14%	-6%	.	.
CC1CCC2(CC1)NC(=O)N(CC(=O)Nc1sc3c(c1C(N)=O)CCC3)C2=O (stereo unspecified)	?	11µM*	5µM*	18µM*	-30%	50µM*	.	Pol beta inh-2=20*;Klenow inh=-11;HIV RT counter=?;POLB valid=100*;Pol iota confirm=38*;Pol eta inh-2=19*
